Among the test systems are T-47D breast; BT-549 breast; MDA-MB-435 melanoma; SW-620 colon; MCF7 breast; HCT-116 colon; HCC-2998 colon; KM12 colon.
Assay in all cases: NCI-60 one-dose screen, 48 h (100 = growth as untreated, 0 = no growth, -100 = all killed)
What all share (settings): 10 µM unless noted

About 83,000 compounds went through this panel and 20% of them were active in at least one assay; those are over-represented in the sample as a whole.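 Single-concentration screen, 48 h exposure, 96-well plates. Endpoint: percent growth. Below 10 = active.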 Unmarked numbers belong to inactive results. Calls of active or inactive are those of the source.

Take `O=C1c2ccccc2C(=O)c2c1oc1ccc3ccccc3c21`: the growth in the experiment with T-47D breast is 23.5%; in the experiment with BT-549 breast, 70.2%; with MDA-MB-435 melanoma it was 91.3%; in the experiment with SW-620 colon, 91.6%; in the experiment on MCF7 breast, 21.8%; in the experiment on HCT-116 colon, 62.2%. The results for the growth in the experiment on HCC-2998 colon and in the experiment with KM12 colon were 99% and 61.6%, respectively.
On to `CCOCC(O)(c1ccc(Cl)cc1)c1ccc(Cl)cc1`, for which the growth in the experiment with T-47D breast is 98.5%; with BT-549 breast, 115%; in the experiment with MDA-MB-435 melanoma it was 102%; in the experiment with SW-620 colon it was 97.4%; with MCF7 breast it was 110%; in the experiment on HCT-116 colon it was 93%. In addition, the growth in the experiment on HCC-2998 colon is 109%; with KM12 colon, 90.4%.
As to `Cc1cc2nc3c(=O)[nH]c(=O)nc-3n(CC=O)c2cc1C`, the growth was 100% in the experiment with T-47D breast; 113% in the experiment with BT-549 breast; 92.2% with MDA-MB-435 melanoma; 99.9% in the experiment with SW-620 colon; 99% in the experiment on MCF7 breast; 106% in the experiment on HCT-116 colon. Further, the growth with HCC-2998 colon was 111%; with KM12 colon, 107%.
For the molecule `Cc1nc2c(-c3cnc(N)nc3)nc(N3CCOCC3)nc2n1C(C)C`, the growth in the experiment on T-47D breast was -18% (active); with BT-549 breast it was -3.32% (active); with MDA-MB-435 melanoma, 4.17% (active); with SW-620 colon, 11.3%; in the experiment on MCF7 breast it was 9.9% (active); in the experiment with HCT-116 colon it was 17.2%. In the experiment on KM12 colon, the growth was 5.78% (active).
For the molecule `O=C1OCC2=C1C(c1cccc(Br)c1)c1cc3c(cc1N2CCO)OCCO3` (stereo not given), the growth with T-47D breast was 76.9%; in the experiment on BT-549 breast, 21.4%; with MDA-MB-435 melanoma, -40.4% (active); with SW-620 colon, 21.3%; in the experiment with MCF7 breast it was 18.2%; in the experiment on HCT-116 colon, 6.29% (active). The growth in the experiment on KM12 colon was -33.9% (active).
For the molecule `COc1cc(C2Nc3ccccc3S2)cc(CN2CCOCC2)c1O` (stereo not given), the growth with T-47D breast is 88.4%; with BT-549 breast, 84.9%; in the experiment with MDA-MB-435 melanoma, 0.594% (active); in the experiment on SW-620 colon, 50.7%; with MCF7 breast, 50.6%; in the experiment on HCT-116 colon, 53.2%. Further, the growth in the experiment with HCC-2998 colon was 86.4%; in the experiment on KM12 colon it was 55.4%.
Consider `CCN(CC)CCC(CNc1ccnc2cc(Cl)ccc12)c1ccc(O)cc1` (stereo not given), for which the growth in the experiment on T-47D breast was 114%; in the experiment on BT-549 breast it was 80.5%; with MDA-MB-435 melanoma, 60.7%; with SW-620 colon, 51.2%; with MCF7 breast, 113%; in the experiment on HCT-116 colon, 49.5%. Besides, the growth was 88.9% with HCC-2998 colon and 82% in the experiment on KM12 colon.
Regarding `CCN(CC)Cc1cc(Nc2nc(NC3CCC(N(C)C)CC3)c3ccccc3n2)ccc1OC` (stereo not given), the growth in the experiment with T-47D breast was 53.9%; with BT-549 breast, 107%; in the experiment on MDA-MB-435 melanoma it was 39.5%; in the experiment with SW-620 colon it was 61.4%; in the experiment on MCF7 breast it was 40.1%; in the experiment with HCT-116 colon, 60.5%. Moreover, the growth in the experiment on HCC-2998 colon is 81.3%; with KM12 colon it was 61.1%.
On to `CCCCCCCCCCCCCCCCS(=O)(=O)Nc1cc(C(=O)NN)cc(C(=O)NN)c1`, for which the growth with T-47D breast is 42%; with BT-549 breast it was 61.5%; in the experiment on MDA-MB-435 melanoma it was 89.9%; with SW-620 colon it was 96%; with MCF7 breast, 72.1%; in the experiment on HCT-116 colon it was 71.3%. Also, the growth with HCC-2998 colon was 48.2%; in the experiment with KM12 colon it was 73%.
On to `Cc1cc(C)cc(Nc2cc(C)nc3nc(C(F)(F)F)nn23)c1`, for which the growth is 29.5% in the experiment with T-47D breast; 49% with BT-549 breast; 36.9% with MDA-MB-435 melanoma; 35.2% in the experiment with SW-620 colon; -11.7% (active) with MCF7 breast; 19.2% in the experiment with HCT-116 colon. The figures for the growth in the experiment on HCC-2998 colon and with KM12 colon were 40.2% and 25.7%, respectively.
Consider `COC(=O)c1cc(Cl)cc([N+](=O)[O-])c1O`, for which the growth with T-47D breast is 101%; with BT-549 breast, 108%; in the experiment on MDA-MB-435 melanoma, 99.3%; with SW-620 colon it was 102%; in the experiment on MCF7 breast, 113%; in the experiment on HCT-116 colon, 101%. For the same molecule, the growth in the experiment with HCC-2998 colon is 104%; with KM12 colon it was 109%.
Regarding `CCCCCCCCCCCCCC(=S)NCCCC[C@H](NC(=O)OCc1ccccc1)C(=O)Nc1ccccc1`, the growth in the experiment on T-47D breast was 43.5%; in the experiment with BT-549 breast, 107%; in the experiment with MDA-MB-435 melanoma it was 51.4%; in the experiment with SW-620 colon, 32.7%; in the experiment with MCF7 breast, 42.4%; in the experiment with HCT-116 colon it was 25%. Also, the growth in the experiment with KM12 colon was 25.9%.
For the molecule `NC(=O)c1noc(C(=O)c2ccccc2)c1N`, the growth in the experiment on T-47D breast was 100%; in the experiment with BT-549 breast, 98.2%; with MDA-MB-435 melanoma it was 95.6%; in the experiment on SW-620 colon it was 101%; in the experiment on MCF7 breast, 97.3%; in the experiment with HCT-116 colon it was 85.4%. Besides, the growth in the experiment on HCC-2998 colon was 119%; in the experiment with KM12 colon, 98.7%.
Turning to `COc1cc(NCCCCC(C)N)c2nccc(C)c2c1` (stereo not given), the growth with T-47D breast was 48.1%; with BT-549 breast it was 94.5%; with MDA-MB-435 melanoma it was 106%; in the experiment with SW-620 colon, 93.3%; in the experiment with MCF7 breast, 4.24% (active); in the experiment with HCT-116 colon, 99.2%. Further, the growth with HCC-2998 colon was 63.9%; in the experiment with KM12 colon, 94.7%.
With `N#Cc1nc(-c2ccc(Cl)cc2)cc(-c2ccc(Nc3nc(N4CCCCC4)nc(N4CCCCC4)n3)cc2)c1N`, the growth in the experiment with T-47D breast is 100%; with BT-549 breast it was 99.2%; in the experiment on MDA-MB-435 melanoma it was 106%; in the experiment with SW-620 colon, 99.3%; in the experiment on MCF7 breast, 99.6%; in the experiment with HCT-116 colon, 102%. The growth is 112% in the experiment with HCC-2998 colon and 107% in the experiment with KM12 colon.
Regarding `COc1cc(OC)cc(-c2n/c(=C\c3c(O)[nH]c4ccc(Cl)cc34)cc3c2=Nc2ccccc2-3)c1`, the growth in the experiment on T-47D breast was 84.9%; in the experiment with BT-549 breast, 97.2%; with MDA-MB-435 melanoma, 99.3%; with SW-620 colon it was -1.36% (active); with MCF7 breast, 24.3%; in the experiment on HCT-116 colon it was 2.45% (active). The growth in the experiment on HCC-2998 colon is 103%; with KM12 colon, 22.8%.

For the origin of these results see PubChem BioAssay (NCI).
